Assay results published in the supplement of paper PMC6555819.

Tests used:
Assay in all cases: PBM binding z-score (relative to random genomic background probes); higher = stronger binding; sequences stand for … in GC…GCGATTGACAGCGTAGAATGAAGG
[1] = tested on: RARb homodimer (NR concentration 270 nM)
How it was run: (§1)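 Scanned fluorescence from custom Agilent 4×180K protein-binding microarrays was regression-normalized. Binding z-scores use random background probes as reference. Ligand-free nuclear receptor dimers were incubated on the arrays for 1 h and detected with antibodies against each partner (one per run).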

[2] = tested on: RARg:RXRa (NR concentration 270 nM, RXRa partner concentration 90 nM)
How it was run: as §1

[3] = tested on: RARg homodimer (NR concentration 270 nM)
How it was run: as §1

[4] = tested on: RXRa DBDmut IVT, anti-RXR (DBD mutation: RXRa K156A/R161A, NR concentration 90 nM)
How it was run: as §1

[5] = tested on: RXRa homodimer (NR concentration 180 nM)
How it was run: as §1

[6] = tested on: THRa:RXRa (NR concentration 90 nM, RXRa partner concentration 90 nM)
How it was run: as §1

[7] = tested on: THRa homodimer (NR concentration 90 nM)
How it was run: as §1

[8] = tested on: VDR homodimer (NR concentration 270 nM)
How it was run: as §1

Row | Sequence | PBM binding z-score [1] | PBM binding z-score [2] | PBM binding z-score [3] | PBM binding z-score [4] | PBM binding z-score [5] | PBM binding z-score [6] | PBM binding z-score [7] | PBM binding z-score [8]
1 | ATGTCTAGGTAAGACTCAGTTCAGTGAAGAACGC | 0.578 | 0.0385 | 0.257 | 0.0481 | 0.0164 | 0.567 | 0.326 | 1.07
2 | TCTATTAGTTGATTAGGGCAAGCGAAACAGCGGA | 0.589 | 0.429 | 0.466 | 0.689 | 0.305 | 0.409 | 0.23 | 0.398
3 | GCGACTGTGGCATCAGCAGGTTACCATAACTTAA | 0.205 | -0.1 | -0.291 | -0.209 | 0.187 | 0.277 | 0.0891 | -0.501
4 | GATACAGCGTCAAGGCCAGAGTACGCGTATTGAT | -0.276 | -0.245 | 0.129 | -0.11 | -0.253 | -0.179 | -0.406 | 0.0516
5 | CTTCCAAGGTCAATGCTAGGTCAGTGAAAGCATT | 4.79 | 7.32 | 6.93 | 3.55 | 5.39 | 4.33 | 3.09 | 2.95
6 | GTACCAAGGTGACTAGGTCGTTGATGAGTAGGCG | 0.945 | 0.955 | 0.808 | -0.648 | 0.837 | 1.87 | 0.333 | 0.099
7 | AGTCAAAGTTCAGGACGAGGTTACGTAAAGCACG | 3.96 | 5.81 | 5.25 | 3.2 | 4.19 | 3.92 | 1.81 | 3.15
8 | CCAGACAGGTGAAAGGTAGCTCAGTCTGGTACGC | 0.293 | 0.352 | 0.242 | -0.0776 | 1.07 | 0.0213 | -0.421 | 0.118
9 | ACAGACAGGTGATGTAGGTAACTCAGGCTATCAT | 0.224 | 0.333 | 0.539 | -0.0727 | 0.19 | 0.566 | -0.00745 | -0.512
10 | ACTAGCAGGCCAAGTTTGGGTAACTCAAACAAAG | -0.346 | -0.166 | 0.104 | -0.417 | -0.603 | 0.525 | -0.513 | -0.292
11 | TCATATAGGTAAAGGTGAACGTCGAACGATATGA | 1.73 | 1.71 | 1.52 | 0.894 | 2.17 | 1.5 | -0.0395 | -0.239
12 | GCTAGCATGCCATTTGGGTCACTCAATGACGGGC | 1.77 | 0.756 | 0.805 | -0.283 | 0.99 | 1.69 | 0.874 | 0.0275
13 | GCAGACAGGTGCAACGCAGGTAACTCAGGGTGGC | -0.431 | -0.314 | -0.365 | 0.123 | 0.00957 | 2.13 | -0.805 | -0.15
14 | CCTGCTAGGTCATGATCAGCTAATCTACAGTATG | 2.57 | 3.89 | 4.57 | 1.65 | 2.85 | 2.75 | 0.661 | 0.00806
15 | CCTTACGAGTCAAGGTTATAGCACGGGTGGTACG | 1.07 | 0.83 | 0.637 | 0.174 | 1.07 | 1.58 | 0.715 | 0.529
16 | TTACCAAGGTGAGTTGAGGTCGTTGATCCAACTC | 1.84 | 1.33 | 1.18 | 0.713 | 1.56 | 4.72 | 2.28 | 2.18
17 | GATACAGGGTCAGCTCGAGGCCAGAGTATGGAAA | 3.45 | 6.05 | 4.74 | 1.23 | 4.4 | 3.83 | 0.628 | 0.917
18 | TAGCCTAGGTCAGATCGGGCCAGTTTACGCTATA | 1.83 | 2.54 | 3.36 | -0.346 | 1.21 | 3.76 | 0.0282 | -0.339
19 | CCGACTGGGGTAGAAAGGTTACCATACCATCCGG | 2.13 | 1.97 | 1.04 | -1.26 | 2.35 | 1 | -0.443 | -0.2
20 | TCTGCTAGCTCAGTTGGTCAGCTAACGAGCTGCC | -1.04 | -0.955 | -0.903 | -0.192 | -1.34 | -1.6 | -1.25 | -1.56
21 | CCTACTGGGCCATCACGTCATTGATATCAACGTT | 0.0558 | 0.0905 | 0.383 | -0.0697 | -0.108 | -0.192 | 0.107 | -0.136
22 | GATACAGGGTCAGCTAGAAGCCAGAGTATGGAAA | 2.56 | 4.59 | 4.35 | 1.28 | 4.19 | 2.53 | 0.406 | 0.338
23 | AGAATGAGCTTATACGTAGATCAGGGAAGAAAGT | -0.75 | -0.102 | -0.0616 | -0.769 | -0.13 | -0.46 | -0.669 | -0.447
24 | TAGCCTAGGGCATGCGGGCCAGTATAGTGTCGGC | 0.409 | 0.0659 | 0.455 | -1.55 | -0.233 | -0.465 | -1.1 | -0.907
25 | CCTTACGGGTCACTCCAGGTGATAGCATCGGAGT | 2.96 | 4.43 | 4.29 | 1.6 | 4.45 | 4.81 | 0.559 | 1.16
26 | TCATATAGGTAAACAGGTAAAAGTCCGTAAGTTA | 0.493 | 0.41 | 0.406 | 1.53 | 0.676 | 0.697 | 0.445 | 0.448
27 | CGTCCAAGATCATAGGAGGTCAGTGAAGACAGAT | 3.26 | 2.22 | 2.22 | 0.36 | 2.03 | 3.98 | 0.538 | 1.21
28 | TCTTGGAGATCAACAGGAGGTTAAGAAAGATCGA | 0.488 | 1.9 | 0.145 | 0.185 | 1.3 | 1.14 | -0.452 | -0.283
